# Sampled rows, rich in hits. Any-hit rate of the full collection: about 2.1%.
# HDAC3 inhib – human HDAC3 inhibition; recombinant HDAC3, fluorogenic peptide/trypsin coupled, fluorescence; actives 0.15% (n = 320,000); O15379; inhibition, % at 8.3 µM; AID 2718; in the data active = inhibition above about 26%, passing the limit was not always enough; inconclusive = no clear call, values can overlap the other calls
# LANA-H2A inh – blocks KSHV LANA binding to histone H2A/H2B; cell-free LANA-H2A/H2B peptide, fluorescence polarization; inhibition, % (no concentration beside the values); Q9QR71; actives 0.6% (n = 320,000); in the data active = inhibition mostly above about 10%, no sharp cut-off; inactive = mostly below about 6.7%
# Mot1-301 SUMO – blocks SUMOylation pathway, rescuing yeast Mot1-301 growth. growth rescue, % at 18.8 µM. AID 2716. actives 1% (n = 320,000). S. cerevisiae Mot1-301 growth rescue, ATP luminescence, 38.5C; percent above DMSO median, 100 means doubled;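 active = every valid replicate shows activation above 250% relative to neutral control wells; inactive = the rest, any valid replicate at or below 250%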
# IDE inh – inhibits human insulin-degrading enzyme in HEK cells | P14735 | FAbetaB cleavage, fluorescence polarization | inhibition, % at 5.59 µM | actives 0.41% (n = 320,000) | AID 434962;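 active = percent inhibition above the average of all tested compounds plus 3 SD, set per screening campaign, cut at about 16% in these data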;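 note: IDE supplied by intact live HEK cells; FP after avidin binding of uncleaved biotin substrate so inhibition keeps polarization high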
# IDE cell activ – activators of human insulin-degrading enzyme in cells; P14735; HEK cells, FAbeta-B cleavage, fluorescence polarization; 0% vehicle, 100% cell-free pure enzyme wells; activation, % at 5.96 µM; actives 0.073% (n = 340,000); AID 493087;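 active = activation above the mean of all tested compounds plus 3 SD, set per screening campaign, cut at about 17% in these data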
# A number is an active result; – = inactive; ? = inconclusive; · = no result shown; + = active, no number.
SMILES,HDAC3 inhib,LANA-H2A inh,Mot1-301 SUMO,IDE inh,IDE cell activ
COc1ccc(C(C[N+](=O)[O-])C2(c3ccc(OC)c(OC)c3)C(=O)c3ccccc3C2=O)cc1 (stereo not given),–,–,–,16.3,–
Cc1cccc(C(=O)NNC(=O)c2c(-c3ccccc3Cl)noc2C)c1O,–,–,–,–,–
O=S(=O)(Cc1ccccc1Cl)N1CCN(Cc2ccc3c(c2)OCO3)CC1,–,–,277.3,–,–
COC(=O)c1ccc(C2C(C#N)=C(N)Oc3cc(N)ccc32)cc1 (stereo not given),–,–,–,–,–
Cc1ccc(C2(c3ccccc3)NC(=O)N(CC(=O)N(C)C3CCS(=O)(=O)C3)C2=O)cc1C (stereo not given),–,16.0,–,–,–
COc1ccc2c(=O)c(-c3ccc(C)cc3)c(-c3ccccc3)oc2c1,·,·,·,·,–
COc1ccc(S(=O)(=O)NCc2cccnc2)cc1C(=O)NC1CCCCC1,–,–,–,–,–
COc1ccc(N2C(=O)CS/C2=N\C(=S)Nc2ccccc2)cc1,–,–,–,–,–
C=C(C)COc1ccc(-c2nc(N)ncc2Oc2ccccc2OC)c(O)c1,30,–,–,–,–
CC(C#N)(Nc1ccc(Cl)cc1)c1cccnc1 (stereo not given),–,–,306.2,–,–
Cc1cc(NC(=O)CSc2nc3ccsc3c(=O)n2CCCC(=O)NCCc2ccccc2)no1,–,–,770.8,–,–
CS(=O)(=O)N(CC(=O)Nc1ccccc1C(=O)NCc1ccccc1)c1ccc2c(c1)OCCO2,–,86,–,–,–
Cc1ccc(NC(=O)c2cccc(N3C(=O)C4C5CCC(C5)C4C3=O)c2)c(C)c1 (stereo not given),–,–,+,–,–
O=C(CSc1nnc(CNC(=O)c2ccc(F)cc2)o1)NCC1CCCO1 (stereo not given),–,17.8,–,–,–
COc1ccccc1C(C#N)c1cccc(Cl)n1 (stereo not given),–,–,–,–,–
COc1ccc(OC)c(NC(=O)CC2(CC(=O)O)CCCC2)c1,–,19.5,–,–,–
CCOC(=O)CSc1nc(N2CCOCC2)c2c(c1C#N)CC(C)(C)N(C)C2,–,15,–,–,–
O=C(CCNC(=O)c1ccc(Br)cc1)NCc1cccnc1,–,22.0,–,–,–
CCCC(=O)Oc1ccc(N(C(=O)CCC)S(=O)(=O)c2cccs2)cc1,56,–,–,–,–
COc1ccc(OC)c(N=c2ssnc2Cl)c1,–,–,–,–,–
CN(C)S(=O)(=O)N1CCN(c2ccnc3cc(Cl)ccc23)CC1,–,–,–,–,–
COC(=O)c1ccc(NC(=O)N(c2ccccc2)c2ccccc2)cc1,–,–,–,–,–
Cc1ccc(S(=O)(=O)C2(C(=O)N3CCN(c4ccccc4F)CC3)CC2)cc1,–,–,–,–,–
CCOC(=O)c1c(NC(=O)Cc2ccccc2)sc2c1CCN(C)C2,–,–,–,–,–
O=C(Nc1ccc([N+](=O)[O-])cc1)C1C(c2ccccc2)=C1c1ccccc1,–,18,–,–,–
SMILES,HDAC3 inhib,LANA-H2A inh,Mot1-301 SUMO,IDE inh,IDE cell activ
O=C(NCCc1ccccc1)C(=O)NCC1CCCN1S(=O)(=O)c1cccs1 (stereo not given),–,–,355,–,–
COc1cc(OC)c(C2CC(=O)N3CN(C)CSC3=C2C#N)cc1OC (stereo not given),31,–,–,–,–
CC(=O)c1cccc(NCC(=O)Nc2cccc(S(=O)(=O)N3CCCCC3)c2)c1,–,–,–,–,–
Cc1cc(C)nc(N2CCC(C(=O)NC3CC3)CC2)n1,–,–,–,–,–
COc1ccc(NC(C)=O)cc1NC(=O)CSc1nc2ncccc2[nH]1,–,–,330.6,–,–
Cc1ccc(OCCN(C)C(=O)C2CCC(=O)N(Cc3ccccc3F)C2)cc1 (stereo not given),–,–,–,–,–
CCN(CC)c1nc2ccccc2[nH]c1=O,·,–,–,–,–
CCOC(=O)C1=C(c2ccccc2)N=c2s/c(=C\c3cccc(O)c3)c(=O)n2C1c1cccs1 (stereo not given),–,–,–,–,–
CCCCN(CCCC)CCNC(=O)c1cn(CC)c2ccc(S(=O)(=O)N3CCCC3)cc2c1=O,–,–,–,–,–
COCCN(C(=O)COC(=O)CSc1ccccc1)c1c(N)n(Cc2ccccc2)c(=O)[nH]c1=O,–,–,355.7,–,–
O=C(c1ccc(Br)cc1)N(Cc1ccco1)C1CCS(=O)(=O)C1 (stereo not given),–,–,–,–,–
